Tgondii IFNg – T. gondii growth inhibition with IFN-gamma, primary screen, cell-based; Toxoplasma gondii growth in IFN-gamma-treated host cells; hits give low values; activity change, negative = inhibition, % (no concentration beside the values); 69,000 compounds, 3.8% hits; in the data active = activity change below about -70%, passing the limit was not always enough;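 also: host cells are HeLa cells infected with Toxoplasma gondii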
Numbers without * were called inactive; ! = repeats disagree. Shown is part of a subset that was picked to be rich in hits.

COc1ccccc1NC(=O)c1nnn(Cc2nc(-c3ccccc3OC)oc2C)c1C was read as Tgondii IFNg 148.
Screening COc1ccc2c3c([nH]c2c1)[C@@H](CO)N(Cc1nccs1)CC31CCN(C(=O)C2CCCCC2)CC1 returned Tgondii IFNg -56.
`O=C(c1cc2cccnc2n(Cc2ccccc2F)c1=O)N1CCN(c2ccc(F)cc2)CC1` gave Tgondii IFNg -83*.
For COc1cccc(-c2nc(Cn3nnc(C(=O)Nc4ccccc4)c3C)c(C)o2)c1OC the results were Tgondii IFNg -50.
`COc1ccc(S(=O)(=O)Nc2ccc3c(c2)C(=O)N([C@H](C)CO)C[C@@H](C)[C@@H](CN(C)Cc2ccc(C(F)(F)F)cc2)OCCCC[C@@H](C)O3)cc1` gave Tgondii IFNg -11.
`CNC(=O)c1cc2c(nc1N(C)C)CCN(Cc1c(C)noc1C)CC2` gave Tgondii IFNg 115.
COc1ccccc1NC(=O)Nc1ccc(-c2nc(-c3ccc(C)cc3)co2)cc1 was read as Tgondii IFNg -77*.
`COc1ccc(C(=O)NCCc2csc(-c3ccc(Cl)cc3)n2)cc1` gave Tgondii IFNg -58.
COc1cc(CCC(=O)N2CCC3(CC2)Nc2ccccc2-n2cccc23)cc(OC)c1OC was read as Tgondii IFNg -20.
Screening O=C(NC1CCCc2ccccc21)c1nc(Nc2ccc(F)cc2)c2ccccc2n1 (stereo not given) returned Tgondii IFNg -22.
Screening O=C(Nc1cccc(F)c1)c1nc(Nc2ccccc2)c2ccccc2n1 returned Tgondii IFNg 66.
C#C[C@]1(O)CCC2C3CCc4cc(O)ccc4C3CC[C@@]21C (stereo not given in full) was read as Tgondii IFNg -77*.
Screening NC(=S)N=Nc1c(O)n(Cc2ccccc2)c2ccccc12 returned Tgondii IFNg -103*.
For CO[C@H]1CN(C)C(=O)c2cc(NS(=O)(=O)c3ccc(Cl)cc3)ccc2OC[C@@H](C)N(C(=O)NC(C)C)C[C@H]1C the results were Tgondii IFNg 8.
Cc1oc(-c2ccccc2)nc1Cc1noc(-c2cccc(F)c2)n1 was read as Tgondii IFNg 9.
Screening Cc1nc(CCNC(=O)C2CCN(S(=O)(=O)c3cc(F)ccc3F)CC2)cs1 returned Tgondii IFNg 21.
CC(=O)NC[C@H]1[C@@H](c2ccc(C#Cc3ccccc3F)cc2)[C@@H](CO)N1C(C)=O was read as Tgondii IFNg 5.
`Cc1n[nH]c(C)c1CCCNC(=O)c1cc(=O)[nH]c2ccccc12` gave Tgondii IFNg -2.
CCC(C)Nc1nc(-c2nnc(-c3cccc(C)c3)o2)nc2ccccc12 (stereo not given) was read as Tgondii IFNg -60.
`COc1ccc(S(=O)(=O)Nc2ccc3c(c2)C(=O)N([C@@H](C)CO)C[C@@H](C)[C@H](CN(C)C(=O)Nc2c(C)noc2C)OCCCC[C@H](C)O3)cc1` gave Tgondii IFNg -2.
Screening COc1cc2c(Oc3ccc4[nH]c(C)cc4c3F)ncnc2cc1OCCCN1CCCC1 returned Tgondii IFNg -59.
`Cc1nc(=O)[nH]c(C)c1CCC(=O)N1CCCC(Nc2ccccc2)C1` (stereo not given) gave Tgondii IFNg -6.
Screening COC[C@@H]1CN(C)C[C@]12CCN(C(=O)c1cc3ccccc3s1)C2 returned Tgondii IFNg -2.
COc1ccc(S(=O)(=O)Nc2ccc3c(c2)C(=O)N([C@@H](C)CO)C[C@@H](C)[C@H](CN(C)Cc2ccc(C(F)(F)F)cc2)OCCCC[C@H](C)O3)cc1 was read as Tgondii IFNg -90*.
CCCCN(C)Cc1ccc(C(=O)Nc2c(C)noc2C)cc1 was read as Tgondii IFNg -4.
For Cc1nc(CC(=O)N2CCC(c3ccccc3C(=O)O)C2)cs1 (stereo not given) the results were Tgondii IFNg 31.
Screening Clc1ccc(N2N=C(c3cccs3)CC2c2cccs2)cc1 (stereo not given) returned Tgondii IFNg 14.
Screening Cc1cccc(NC(=O)N2CC(C(=O)N3CCOCC3)C3(CCOCC3)C2)c1 (stereo not given) returned Tgondii IFNg 0.
`Cc1ccc(CNC(=O)Cn2ncc3c(N4CCN(c5ccccn5)CC4)ncnc32)cc1C` gave Tgondii IFNg 134.
`CCNC(=O)c1c2c(N3CCN(C)CC3)ncnc2n2ccccc12` gave Tgondii IFNg 35.
COc1cccc(-n2cnc3ccccc32)n1 was read as Tgondii IFNg -90*.
For c1ccc(-n2nnnc2CSc2nc3ccccc3[nH]2)cc1 the results were Tgondii IFNg -1.
Screening COc1ccc(CCN(C)C2CCCN(c3ccnc(N)n3)C2)cc1OC (stereo not given) returned Tgondii IFNg -2.
`O=C(Cc1c[nH]c2ccccc12)NCC1CCN(c2cc(-c3ccccn3)[nH]n2)CC1` gave Tgondii IFNg 71.
For COc1ccc(S(=O)(=O)N(C)C[C@H]2Oc3c(NC(=O)c4nc5ccccc5s4)cccc3C(=O)N([C@H](C)CO)C[C@@H]2C)cc1 the results were Tgondii IFNg -55.
`Cc1noc(C)c1NC(=O)Nc1ccc2c(c1)C(=O)N([C@H](C)CO)C[C@@H](C)[C@H](CN(C)S(=O)(=O)c1ccc(F)cc1)O2` gave Tgondii IFNg 4.
For CCNc1ncc(C(=O)N2CCN(Cc3ncccc3C)CC2)cn1 the results were Tgondii IFNg 3.
`COc1cccc(S(=O)(=O)N(C)C[C@@H]2OCc3ccccc3-c3c(n(C)c4ccccc34)C(=O)N([C@H](C)CO)C[C@H]2C)c1` gave Tgondii IFNg -52.
Screening Cc1cccc(-c2nnc(-c3nc(N4CCOCC4)c4ccccc4n3)o2)c1 returned Tgondii IFNg inactive.
For CCCCCCCC(=O)O the results were Tgondii IFNg 12.
For COc1ccc2c3c(n(C)c2c1)[C@H](CO)N(C(=O)Nc1ccc(F)cc1)CC31CN(C(=O)Cc2ccncc2)C1 the results were Tgondii IFNg 20.
For CO/N=C(/C(=O)NC1C(=O)N2C(C(=O)OC(C)OC(C)=O)=C(COC(N)=O)CSC12)c1ccco1 (stereo not given) the results were Tgondii IFNg 15.
Screening O=C(c1cc2cccnc2n(Cc2ccc(F)cc2)c1=O)N1CCN(c2cccc(Cl)c2)CC1 returned Tgondii IFNg -119*.
For CCOC(=O)N1CCC2(CC1)N=C(c1ccccc1O)CC(c1cccc(OC)c1O)N2 (stereo not given) the results were Tgondii IFNg 309.
Screening Cn1c(=O)c2c(nc(Oc3ccccc3Br)n2C)n(C)c1=O returned Tgondii IFNg -75*.
`COc1c(F)cc(C2CC(=O)Nc3c2c(C(C)C)nn3C)cc1Cl` (stereo not given) gave Tgondii IFNg 4.
`COc1ccc(NC2=NC(c3ccc(Cl)cc3)n3c(nc(C)cc3=O)N2)cc1` (stereo not given) gave Tgondii IFNg -86*.
CCN(CC)c1nc(SCCOC(=O)Nc2ccccc2)nc(N(CC)CC)n1 was read as Tgondii IFNg -38.
Screening CCCNC(=O)N1CCC2(CC1)CN(Cc1cccc(OC)c1)[C@@H](CO)c1[nH]c3cc(OC)ccc3c12 returned Tgondii IFNg inactive.
Screening Cc1oc(-c2ccccc2Cl)cc1C(=O)N1CCCCC1CO (stereo not given) returned Tgondii IFNg -45.
Screening O=C(Cc1ccccc1)NO returned Tgondii IFNg -36.
For CN(C)C(=O)Nc1cccc(-c2ccc(N(C)C)cc2)c1 the results were Tgondii IFNg 32.
Screening COc1ccc(F)c(F)c1C(=O)c1cnc(NC2CCN(S(C)(=O)=O)CC2)nc1N returned Tgondii IFNg -76*.
Screening CCN1CCC[C@H]1CNC(=O)c1c(O)c(Cl)cc(Cl)c1OC returned Tgondii IFNg 16.
For C=CCN1C(=O)CCC12CCN(Cc1c(C)noc1C)CC2 the results were Tgondii IFNg 9.
Screening Cl/C(=C\n1cncn1)c1ccc(Cl)cc1Cl returned Tgondii IFNg -59.
For CNC[C@H]1Oc2cc(C#Cc3ccccc3OC)ccc2S(=O)(=O)N([C@@H](C)CO)C[C@@H]1C the results were Tgondii IFNg 37.
Screening CCOC(=O)c1c(Sc2ccccc2)cnn1C(=O)Nc1cccc(Cl)c1 returned Tgondii IFNg -79*.
COCC(=O)N1[C@H](CO)[C@@H]2c3ccccc3N(C(=O)Nc3ccccc3Cl)C[C@@H]21 was read as Tgondii IFNg 4.
C[C@@H]1CN([C@H](C)CO)S(=O)(=O)c2ccc(C#Cc3cccc(F)c3)cc2O[C@H]1CN(C)S(=O)(=O)c1cn(C)cn1 was read as Tgondii IFNg -68.

Assay outcomes (PubChem)
